Data reported in a collection of fitness landscapes (doi:10.1016/j.celrep.2020.107928).
Over roughly 81,000 sequences, “one-hybrid fitness for binding NBS DNA” has its median near -0.1; the highest 2% begin near 0.36. For the sample, the highest values were picked, then their nearest neighbours and some sequences at random.

B1: Caulobacter ParB omega fusion; a variant is named by its letters at X, in order, B8GW30 (parent)
chain: MESVVVGEPGMSEGRRGLGRGLSALLGEVDAAPAQAPGEQLGGSREAPIEILQRNPDQPRRTFREEDLEDLSNSIREKGVLQPILVRPSPDTAGEYQIVAGERAWRAAQRAGLKTVPIMVRELDDLAVLEIGIIENVQRADLNVLEEALSYKVLMEKFERTQENIAQTIGKSXSHVANXMRLLXLPDEVQSYLVSGELTAXHARAIAAAADPVALAKQIIEGGLSVRETEALARKAPNLSAGKSKGGRPPRVKDTDTQALESDLSSVLGLDVSIDHRGSTGTLTITYATLEQLDDLCNRLTRGI

Variants of: B1
Experiment: one-hybrid fitness for binding NBS DNA (the Noc-binding site; scaled: cognate 1, non-cognate 0); higher = stronger binding
Settings: with NBS DNA site
How it was run: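 Values were rescaled so that cognate is 1 and non-cognate is 0. Each is a fitness, the log change in a variant's read ratio to wild type from Illumina reads of plasmids before and after selection, with three replicate libraries pooled and variants under 10 reads dropped. Selection of the Caulobacter ParB libraries, four specificity codons randomised, used E. coli USO with a HIS3 reporter, site 19 bp from the promoter, on M9-minus-histidine with 0.1 mM IPTG and 5 mM 3-AT for 48 hours at 37°C.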

Row | Variant | one-hybrid fitness for binding NBS DNA
1 | SLHR | ≤ 0.2
2 | ENTM | ≤ 0.2
3 | LGQD | ≤ 0.2
4 | KSNT | ≤ 0.2
5 | PNLF | ≤ 0.2
6 | YVMG | ≤ 0.2
7 | DWYR | ≤ 0.2
8 | LYTY | ≤ 0.2
9 | QAAG | ≤ 0.2
10 | APTR | ≤ 0.2
11 | RCHH | 0.219
12 | PNAR | ≤ 0.2
13 | IYLD | ≤ 0.2
14 | QCCC | ≤ 0.2
15 | QRCM | 0.397
16 | QRCN | 0.397
17 | QSCM | ≤ 0.2
18 | QRCH | 0.52
19 | QRCF | 0.275
20 | QCCM | ≤ 0.2
21 | QSCC | ≤ 0.2
22 | QRCE | 0.223
23 | QRCG | 0.343
24 | QCCN | ≤ 0.2
25 | QRCC | 0.389

Row | Variant | one-hybrid fitness for binding NBS DNA
26 | LFGC | ≤ 0.2
27 | DFND | ≤ 0.2
28 | HHDK | ≤ 0.2
29 | NKRM | ≤ 0.2
30 | EPHG | ≤ 0.2
31 | TMRV | ≤ 0.2
32 | KINT | ≤ 0.2
33 | AVTK | ≤ 0.2
34 | QSFM | ≤ 0.2
35 | YMRR | ≤ 0.2
36 | QGHN | ≤ 0.2
37 | AHIF | ≤ 0.2
38 | DQPR | ≤ 0.2
39 | VTFK | ≤ 0.2
40 | PKYY | ≤ 0.2
41 | QRCQ | 0.382
42 | QRCD | 0.237
43 | QRCP | 0.249
44 | QSCQ | ≤ 0.2
45 | QRCS | 0.693
46 | ALAT | ≤ 0.2
47 | THPT | ≤ 0.2
48 | QRKI | 0.52
49 | QRVI | ≤ 0.2
50 | QTKI | 0.468

Row | Variant | one-hybrid fitness for binding NBS DNA
51 | QSKI | 0.314
52 | QTFI | ≤ 0.2
53 | QPKI | ≤ 0.2
54 | QTVI | ≤ 0.2
55 | QCKI | 0.405
56 | QRPI | ≤ 0.2
57 | KYRQ | ≤ 0.2
58 | YRRY | ≤ 0.2
59 | PRVL | ≤ 0.2
60 | QQIK | ≤ 0.2
61 | NLQI | ≤ 0.2
62 | TNPS | ≤ 0.2
63 | EPGN | ≤ 0.2
64 | FANT | ≤ 0.2
65 | SSVH | ≤ 0.2
66 | PPVW | ≤ 0.2
67 | SDIF | ≤ 0.2
68 | IYDC | ≤ 0.2
69 | RRGT | 0.732
70 | RRHT | 0.755
71 | RRGK | 0.215
72 | RRET | 0.698
73 | RPET | ≤ 0.2
74 | RRHG | 0.362
75 | RRWT | 0.824

Row | Variant | one-hybrid fitness for binding NBS DNA
76 | RRWM | 0.23
77 | RRHM | 0.294
78 | RRGY | 0.36
79 | RCET | ≤ 0.2
80 | DEAY | ≤ 0.2
81 | MGSC | ≤ 0.2
82 | KCYS | ≤ 0.2
83 | CWHL | ≤ 0.2
84 | DVFL | ≤ 0.2
85 | TRWG | ≤ 0.2
86 | YWSC | ≤ 0.2
87 | RRQT | 0.752
88 | RRQQ | 0.268
89 | RRLT | 0.761
90 | RGRT | ≤ 0.2
91 | DRRT | ≤ 0.2
92 | RRYT | 0.769
93 | RRQM | 0.273
94 | RRLM | 0.228
95 | RRRT | 0.786
96 | RFLT | ≤ 0.2
97 | TAWR | ≤ 0.2
98 | RMPQ | ≤ 0.2
99 | CKWG | ≤ 0.2
100 | MIPG | ≤ 0.2

Row | Variant | one-hybrid fitness for binding NBS DNA
101 | HFNT | ≤ 0.2
102 | GLSP | ≤ 0.2
103 | RRST | 0.776
104 | RPDT | ≤ 0.2
105 | RRSC | 0.291
106 | RACT | 0.334
107 | RRCT | 0.77
108 | RRSQ | 0.284
109 | RFCT | ≤ 0.2
110 | RRNT | 0.785
111 | RRNK | 0.274
112 | RRDT | 0.755
113 | RRNQ | 0.313
114 | KAAL | ≤ 0.2
115 | VLTL | ≤ 0.2
116 | LFQI | ≤ 0.2
117 | MRVN | ≤ 0.2
118 | PPII | ≤ 0.2
119 | YTPG | ≤ 0.2
120 | RTHH | 0.262
121 | RTHD | ≤ 0.2
122 | RTSD | ≤ 0.2
123 | RTHS | 0.54
124 | RTDS | 0.219
125 | RTSN | ≤ 0.2

Row | Variant | one-hybrid fitness for binding NBS DNA
126 | RTND | ≤ 0.2
127 | RTNS | 0.534
128 | RTLN | ≤ 0.2
129 | RTLD | ≤ 0.2
130 | RTSS | 0.475
131 | RTLS | 0.381
132 | HINT | ≤ 0.2
133 | HQTT | ≤ 0.2
134 | ITQC | ≤ 0.2
135 | IHSS | ≤ 0.2
136 | SNIS | ≤ 0.2
137 | KRCM | ≤ 0.2
138 | FKNS | ≤ 0.2
139 | RTIS | 0.34
140 | RTRS | 0.651
141 | RTRP | ≤ 0.2
142 | RTWS | 0.349
143 | RTYS | 0.491
144 | RTDH | ≤ 0.2
145 | RTRH | 0.536
146 | RTYH | ≤ 0.2
147 | RTRN | 0.277
148 | IPNR | ≤ 0.2
149 | PSAG | ≤ 0.2
150 | DNSY | ≤ 0.2

Row | Variant | one-hybrid fitness for binding NBS DNA
151 | AIGW | ≤ 0.2
152 | RVDS | ≤ 0.2
153 | RVNP | ≤ 0.2
154 | RVNT | 0.576
155 | RVNR | 0.55
156 | RVDR | 0.213
157 | RVND | ≤ 0.2
158 | RVNS | 0.521
159 | RVNN | ≤ 0.2
160 | RVDT | ≤ 0.2
161 | WHSS | ≤ 0.2
162 | TLQF | ≤ 0.2
163 | SSCT | ≤ 0.2
164 | WSSA | ≤ 0.2
165 | LTMS | ≤ 0.2
166 | PEYD | ≤ 0.2
167 | YDIF | ≤ 0.2
168 | YRPY | ≤ 0.2
169 | RPKC | ≤ 0.2
170 | RKVC | ≤ 0.2
171 | RSYC | ≤ 0.2
172 | RKPC | ≤ 0.2
173 | RMKC | 0.4
174 | RCKC | 0.37
175 | RMVC | ≤ 0.2

Row | Variant | one-hybrid fitness for binding NBS DNA
176 | RSVC | ≤ 0.2
177 | RSKC | 0.382
178 | RLKC | 0.335
179 | RMYC | ≤ 0.2
180 | RKKC | 0.391
181 | CIWR | ≤ 0.2
182 | TVCY | ≤ 0.2
183 | CPRV | ≤ 0.2
184 | GSGL | ≤ 0.2
185 | NLCF | ≤ 0.2
186 | RRSH | 0.439
187 | RRSN | 0.356
188 | RRSP | ≤ 0.2
189 | RRSD | ≤ 0.2
190 | RRSS | 0.643
191 | RCSH | 0.203
192 | APVD | ≤ 0.2
193 | VPVL | ≤ 0.2
194 | EKCM | ≤ 0.2
195 | GETM | ≤ 0.2
